The structures appear in SMILES notation. Records with an inconclusive call do not appear. Unmarked numbers belong to inactive results. Calls of active or inactive are those of the source. Calls follow the shape of the dose curve; as a rule, active = well fitted cell-killing curve with a large enough effect; inconclusive = small, poorly fitted or top-dose-only effect, or effect the other way; inactive = no such curve, though single readings can be large or run the other way.
Potency is read from the fitted curve at half-maximal effect.

This assay is described as follows: Viability qHTS for spleen associated tyrosine kinase inhibitor (SYKi) drug resistant MV4-11 cells (AID 1963824). Also: nearly all actives have a fitted effect of over 35% in size. The following applies: SYKi-resistant MV4-11 viability, CellTiter-Glo, 72 h; series mostly up to 45 µM; viability, % of control: at the top concentration. Summed up:
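SYK inhibitor-resistant MV4-11 AML cells, 500 per well, added to predispensed compounds and incubated 72 hr at 37 C, 5% CO2. Viability measured by CellTiter-Glo luminescence after 10 min at room temperature.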
Consider `COc1ccccc1NC(=O)Nc1ccc2ccccc2c1`, for which the Potency is 20.6 µM (active).

As to `CS(=O)(=O)c1ccc([C@H](CC2CCCC2)C(=O)Nc2nccs2)cc1`, the Potency is 13 µM (active). Still for that read-out and setting: as for `CCC(C)/C=C(C)/C=C/C1=CC2=C(Cl)C(=O)C(C)(O)C(=O)C2(O)C(OC)O1` (stereo unspecified), the figure is 10 µM (active); as for `COc1ccccc1-c1nc(SCC(=O)Nc2ccc(C)c(C)c2)n[nH]1`, 16.4 µM (active). Regarding `Cc1ccc(NS(=O)(=O)c2cc3c(cc2F)NC(=O)CC3)cc1Cl`, the Potency is 16.4 µM (active). `COc1cc(CN(CCN)C(=O)c2cccs2)ccc1OCc1ccccc1`: the Potency was 16.4 µM (active). The same measure, in the same setting: as for `CC1CCC2(NC1)OC1CC3C4CC=C5CC(O[C@@H]6O[C@H](CO)[C@@H](O[C@@H]7O[C@@H](C)[C@H](O)[C@@H](O)[C@H]7O)[C@H](O)[C@H]6O[C@@H]6O[C@@H](C)[C@H](O)[C@@H](O)[C@H]6O)CCC5(C)C4CCC3(C)C1C2C` (stereo partly specified), the figure is 5.51 µM (active). As to `CC(=O)O[C@H]1C[C@@H](O)C(C)(C)C2C[C@@H](OC(C)=O)[C@]3(C)C(CC[C@@]4(C)[C@H](c5ccoc5)OC(=O)[C@H]5O[C@]543)[C@]21C` (stereo partly specified), the “viability, % of control” value was 96.6% [at 17.3 µM]. Take `C=C1CCN([C@H](C)[C@](O)(Cn2cncn2)c2ccc(F)cc2F)CC1`: the Potency was 14.6 µM (active).

In the case of `COc1cc(C2c3cc(O)c(OC)cc3CC(CO)C2CO)ccc1O` (stereo unspecified), the “viability, % of control” value was 111%. With `CC(=O)OC1CC(O)(C(C)C)C2C(OC(=O)c3ccc(O)cc3)C=C(C)C(=O)CC12C` (stereo unspecified), the Potency is 11.2 µM (active).

As for `Nc1cccc(CNC(=O)c2ccc(Oc3ccc(OCc4cccc(F)c4)cc3)nc2)c1`, the Potency is 16.4 µM (active).

Turning to `C[C@]12CC[C@@H]3c4ccc(O[C@@H]5O[C@H](C(=O)O)[C@@H](O)[C@H](O)[C@H]5O)cc4CC[C@H]3[C@@H]1CCC2=O`, the “viability, % of control” value was 106%. As to `C=C1C(=C/C=C2\CCC[C@]3(C)[C@@H]([C@H](C)/C=C/[C@@H](O)C4CC4)CC[C@@H]23)C[C@@H](O)C[C@@H]1O`, the Potency is 0.188 µM (active). For the compound `O=C(NCc1ccccc1)[C@H](Cc1ccccc1)NC(=O)[C@H]1O[C@@H]1C(=O)NCCc1ccc(O)cc1`, the Potency was 13.2 µM (active).

Consider `CCOC(=O)c1sc(NC(=O)[C@H](C(C)C)n2c(=O)[nH]c3ccccc3c2=O)nc1C`, for which the Potency is 16.4 µM (active). Same read-out and setting: as for `COc1cc(N2CCN(C)CC2)ccc1Nc1ncc2c(n1)N(C)c1ccccc1C(=O)N2`, the figure is 13.2 µM (active); as for `Cc1ccc([C@@H]2CC=C(C(=O)O)[C@H](c3ccc(C(C)(C)C)cc3)N2S(=O)(=O)c2ccc(C)cc2)cc1`, 16.4 µM (active). On to `C=C1CC/C=C(/CO)C(=O)C[C@@H]2[C@@H]1CC2(C)C`, for which the “viability, % of control” value was 73.6%.

In the case of `C[C@@H]1C(=O)O[C@H]2[C@H]1CC[C@@]1(C)C(=O)C=C[C@@](C)(O)[C@H]21`, the “viability, % of control” value is 102%.

As for `CC(C)n1cnc2c(Nc3cccc(Cl)c3)nc(NCCO)nc21`, the Potency is 1.84 µM (active). For `C[C@@H]1C[C@@H](O)[C@@]2(CO)C(CO)=CCC[C@@H]2[C@@]12C[C@@H](c1ccoc1)OC2=O`, the “viability, % of control” value was 89.1%. Consider `N#Cc1ccc(Cn2cncc2CN2CCN(c3cccc(Cl)c3)C(=O)C2)cc1`, for which the Potency is 2.95 µM (active). For the compound `C/C=C(\C)C(=O)OC[C@H]1O[C@@H](O[C@H]2[C@@H](O[C@H]3O[C@H](COC(=O)/C(C)=C/C)[C@@H](O)[C@H](O)[C@H]3O[C@@H]3O[C@H](COC(=O)/C(C)=C/C)[C@@H](O)[C@H](OC(=O)/C(C)=C/C)[C@H]3O)O[C@H](COC(=O)/C(C)=C/C)[C@@H](O)[C@@H]2O)[C@H](O)[C@@H](O)[C@@H]1O`, the viability, % of control was 65.9% [at 9.25 µM]. Regarding `CC1(C)S[C@@H]2[C@H](NC(=O)[C@H](NC(=O)N3CCN(S(C)(=O)=O)C3=O)c3ccccc3)C(=O)N2[C@H]1C(=O)O`, the “viability, % of control” value is 87.3%.

As to `C=C1C(=O)O[C@@H]2CC(C)=C([C@@H](C)CCCO)[C@@H](OC(=O)C(C)C)[C@H]12`, the Potency is 4.04 µM (active). As for `OC[C@H]1O[C@@H](OC(CCCCc2ccc(O)cc2)CCc2ccc(O)cc2)[C@H](O)[C@@H](O)[C@@H]1O` (stereo partly specified), the “viability, % of control” value was 38.7% [at 17.3 µM]. Turning to `CC(=O)c1cc(C(=O)N[C@@H](C)Cn2ccc(-c3ccc(C#N)c(Cl)c3)n2)[nH]n1`, the Potency was 14.6 µM (active). In the case of `c1ccc(Nc2nc3c(s2)CCCc2[nH]ncc2-3)nc1`, the Potency is 14.6 µM (active). The same measure, in the same setting: under `C=C1C(=O)O[C@@H]2C[C@H](C)[C@@H]3CC(=O)C(C)=C3C[C@H]12` stands 1.16 µM (active); under `CN(C)CCCNc1c2ccccc2nc2c1[nH]c1ccccc12`, 0.731 µM (active).

The values above are taken from PubChem BioAssay (NCATS).
